Test results reported in PubChem BioAssay (NCI).
About 83,000 compounds went through this panel and 20% of them were active in at least one assay; those are over-represented in the sample as a whole.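 Values shown are percent growth following 48 h exposure of cells in 96-well plates to a single concentration of compound; below 10 was considered active.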 Active and inactive are the calls of the source.

Tests used:
Assay in all cases: NCI-60 one-dose screen, 48 h (100 = growth as untreated, 0 = no growth, -100 = all killed)
Conditions in all cases: 10 µM unless noted
HCT-15 colon = test system: HCT-15 colon
HT29 colon = test system: HT29 colon
SNB-75 CNS = test system: SNB-75 CNS
SNB-19 CNS = test system: SNB-19 CNS
U251 CNS = test system: U251 CNS
PC-3 prostate = test system: PC-3 prostate
SK-MEL-5 melanoma = test system: SK-MEL-5 melanoma
UACC-62 melanoma = test system: UACC-62 melanoma
LOX IMVI melanoma = test system: LOX IMVI melanoma
SK-MEL-28 melanoma = test system: SK-MEL-28 melanoma

Measured: growth

COc1cc(C(=O)/C=C/c2c(C(F)(F)F)nc3ccccn23)cc(OC)c1OC
inactive: SNB-19 CNS 14.6%
active: HCT-15 colon -44.2% | HT29 colon -56.5% | SNB-75 CNS 1.22% | U251 CNS -60.2% | PC-3 prostate 7.45% | SK-MEL-5 melanoma -95.2% | UACC-62 melanoma -75.6% | LOX IMVI melanoma -79.8% | SK-MEL-28 melanoma -65.2%

CN(C)c1ccc2cc(-c3ccccc3F)c(N)nc2c1
active: HT29 colon 1.79% | SK-MEL-5 melanoma -18.8%
inactive: HCT-15 colon 37.4% | SNB-75 CNS 11.3% | SNB-19 CNS 55.1% | U251 CNS 16.8% | PC-3 prostate 31.6% | UACC-62 melanoma 40.2% | LOX IMVI melanoma 33.4% | SK-MEL-28 melanoma 58%

CN(C)c1ccc(C#Cc2c(F)cccc2Cl)cc1
inactive: HCT-15 colon 78.4% | HT29 colon 73.7% | SNB-75 CNS 75% | SNB-19 CNS 111% | U251 CNS 89.1% | PC-3 prostate 70.5% | SK-MEL-5 melanoma 85.3% | UACC-62 melanoma 87.6% | LOX IMVI melanoma 81.3% | SK-MEL-28 melanoma 105%

CO[C@H]1/C=C/O[C@@]2(C)Oc3c(C)c(O)c4c(c3C2=O)C(=O)C(/C=N/N(c2ccccc2)c2ccccc2)=C(NC(=O)/C(C)=C\C=C\[C@H](C)[C@H](O)[C@@H](C)[C@@H](O)[C@@H](C)[C@H](OC(C)=O)[C@@H]1C)C4=O
active: HCT-15 colon -20.3% | HT29 colon -12.7% | U251 CNS -72.7% | PC-3 prostate -2.79% | SK-MEL-5 melanoma -88.2% | UACC-62 melanoma -71.1% | LOX IMVI melanoma -81.1% | SK-MEL-28 melanoma -58.3%
inactive: SNB-75 CNS 19.6% | SNB-19 CNS 19.1%

COc1ccc(N=c2nc3sc4cc(Cl)ccc4n3c(N)c2C#N)cc1
inactive: HCT-15 colon 99.5% | HT29 colon 36.1% | SNB-75 CNS 36.9% | SNB-19 CNS 82% | U251 CNS 79% | PC-3 prostate 58.5% | SK-MEL-5 melanoma 14.9% | UACC-62 melanoma 69.3% | LOX IMVI melanoma 83% | SK-MEL-28 melanoma 45.8%

O=C1C(Cl)C(c2ccccc2Cl)N1n1cnnc1 (stereo not given)
inactive: HCT-15 colon 101% | HT29 colon 103% | SNB-75 CNS 74% | SNB-19 CNS 93% | U251 CNS 99.6% | PC-3 prostate 88% | SK-MEL-5 melanoma 97.3% | UACC-62 melanoma 94.7% | LOX IMVI melanoma 91.4% | SK-MEL-28 melanoma 96.4%

COc1ccc(-c2cc(-c3cc(OC)ccc3O)[nH]c(=O)c2C#N)cc1
inactive: HCT-15 colon 60.2% | HT29 colon 28.4% | SNB-75 CNS 58.9% | SNB-19 CNS 65.4% | U251 CNS 22.5% | PC-3 prostate 52% | SK-MEL-5 melanoma 31.4% | UACC-62 melanoma 41.4% | LOX IMVI melanoma 40.5% | SK-MEL-28 melanoma 67.5%

CCCCCCNCc1cc(C(C)(C)C)cc(CNCCCCCC)c1O
active: HCT-15 colon -59.6% | HT29 colon -86% | SNB-75 CNS -62.1% | SNB-19 CNS 9.11% | U251 CNS -88.4% | PC-3 prostate 6.77% | SK-MEL-5 melanoma -98.2% | UACC-62 melanoma -85.3% | LOX IMVI melanoma -88.8% | SK-MEL-28 melanoma -88.8%

CCOC(=O)c1c(C)nc2c(c1N)/C(=C/c1cc(OC)c(OC)c(OC)c1)C(=O)N2c1ccc(OC)cc1
inactive: HCT-15 colon 31.3% | HT29 colon 26.2% | SNB-75 CNS 73.9% | SNB-19 CNS 47.9% | U251 CNS 43.6% | PC-3 prostate 50.1% | SK-MEL-5 melanoma 69.5% | UACC-62 melanoma 67.3% | LOX IMVI melanoma 14.6% | SK-MEL-28 melanoma 70.2%

O=C1Nc2ccccc2SC1c1ccccc1Cl (stereo not given)
inactive: HCT-15 colon 110% | HT29 colon 46% | SNB-75 CNS 34.5% | SNB-19 CNS 111% | U251 CNS 112% | PC-3 prostate 92.8% | SK-MEL-5 melanoma 106% | UACC-62 melanoma 101% | LOX IMVI melanoma 107% | SK-MEL-28 melanoma 104%

COc1ccc(-c2cncnc2N)cc1OC
inactive: HCT-15 colon 103% | HT29 colon 111% | SNB-75 CNS 88.3% | SNB-19 CNS 108% | U251 CNS 97.7% | PC-3 prostate 90.6% | SK-MEL-5 melanoma 106% | UACC-62 melanoma 112% | LOX IMVI melanoma 98.6% | SK-MEL-28 melanoma 106%

COc1cc2cc(Oc3ccc(NC(=O)Nc4cc(C(F)(F)F)cc(C(F)(F)F)c4)cc3)c(C)nc2cc1OCCN1CCCCC1
active: HCT-15 colon -82.4% | HT29 colon -64.8% | SNB-75 CNS -97.7% | SNB-19 CNS -92.2% | U251 CNS -69.3% | PC-3 prostate -45.2% | SK-MEL-5 melanoma -49.9% | UACC-62 melanoma -84.9% | LOX IMVI melanoma -99.1% | SK-MEL-28 melanoma -95.5%

CCCN1CCN(c2ccc3nc(-c4ccc5nc(-c6cc(OC)c(OC)c(OC)c6)[nH]c5c4)[nH]c3c2)CC1
inactive: HCT-15 colon 99.5% | HT29 colon 58% | SNB-75 CNS 43.6% | SNB-19 CNS 69.8% | U251 CNS 66.3% | PC-3 prostate 70.7% | SK-MEL-5 melanoma 41.3% | UACC-62 melanoma 35.8% | LOX IMVI melanoma 67.3% | SK-MEL-28 melanoma 57.8%

CCC(=O)OC1=C(C)SC2=NC(c3ccc(Cl)c(Cl)c3)=CC(c3cc(OC)c(OC)c(OC)c3)N21 (stereo not given)
inactive: HCT-15 colon 89.8% | HT29 colon 103% | SNB-75 CNS 76.9% | SNB-19 CNS 94.5% | U251 CNS 95.9% | PC-3 prostate 91.8% | SK-MEL-5 melanoma 98.7% | UACC-62 melanoma 87.8% | LOX IMVI melanoma 99.6% | SK-MEL-28 melanoma 104%

CC(C)CCC[C@@H](C)[C@H]1CCC2C3=CCC4C(=O)C=CC(=O)C4C3CC[C@@]21C (stereo not given in full)
active: HCT-15 colon 3.29% | SNB-75 CNS 7.34% | PC-3 prostate 9.01% | SK-MEL-5 melanoma -48.5% | LOX IMVI melanoma -43.4%
inactive: HT29 colon 11.3% | SNB-19 CNS 38.2% | U251 CNS 11.5% | UACC-62 melanoma 28.7% | SK-MEL-28 melanoma 41.9%

CSc1nc2sc3cc(Cl)ccc3n2c(=N)c1C#N
inactive: HCT-15 colon 94.7% | HT29 colon 33% | SNB-75 CNS 26% | SNB-19 CNS 81.8% | U251 CNS 89.4% | PC-3 prostate 66.4% | SK-MEL-5 melanoma 45.2% | UACC-62 melanoma 59.4% | LOX IMVI melanoma 86.8% | SK-MEL-28 melanoma 41.9%

COc1ccc(CN2C(=O)/C(=C\c3cc(OC)c(OC)c(OC)c3)c3ccccc32)cc1
active: HCT-15 colon -55.8% | HT29 colon 0.194% | SNB-75 CNS 8.57% | U251 CNS -73.6% | SK-MEL-5 melanoma -25.1% | UACC-62 melanoma -8.88% | LOX IMVI melanoma -76% | SK-MEL-28 melanoma -34.9%
inactive: SNB-19 CNS 60.3% | PC-3 prostate 10.9%

CCNCCNc1cc(-c2ccc(Cl)cc2)c(C#N)c2nc3ccccc3n12
active: HCT-15 colon -78.5% | HT29 colon -32.2% | SNB-75 CNS -76.6% | U251 CNS -53.2% | SK-MEL-5 melanoma -99.4% | UACC-62 melanoma -82.7% | LOX IMVI melanoma -77.4% | SK-MEL-28 melanoma -90.2%
inactive: SNB-19 CNS 36% | PC-3 prostate 27.2%

CSc1ncc(C)c(Nc2ccc(Cl)cc2)n1
inactive: HCT-15 colon 99.3% | HT29 colon 96.4% | SNB-75 CNS 90.4% | SNB-19 CNS 105% | U251 CNS 93% | PC-3 prostate 87.6% | SK-MEL-5 melanoma 110% | UACC-62 melanoma 99.4% | LOX IMVI melanoma 107% | SK-MEL-28 melanoma 114%

COc1ccc(/C(C)=N/NS(=O)(=O)c2ccc(C)cc2)cc1OC
inactive: HCT-15 colon 103% | HT29 colon 109% | SNB-75 CNS 108% | SNB-19 CNS 107% | U251 CNS 99.6% | PC-3 prostate 91.6% | SK-MEL-5 melanoma 103% | UACC-62 melanoma 105% | LOX IMVI melanoma 93.1% | SK-MEL-28 melanoma 123%

NC(=O)c1c(NC(=O)c2ccc(C(F)(F)F)cc2Cl)sc2c1CCC(=O)C2
inactive: SNB-19 CNS 14%
active: HCT-15 colon -35% | HT29 colon 1.16% | SNB-75 CNS -81.9% | U251 CNS -5.53% | PC-3 prostate -68.8% | SK-MEL-5 melanoma -91.9% | UACC-62 melanoma -74.7% | LOX IMVI melanoma -15.5% | SK-MEL-28 melanoma -67.2%

NS(=O)(=O)Oc1ccc(NC(=O)C23CC4CC(CC(C4)C2)C3)cc1Cl
inactive: HCT-15 colon 101% | HT29 colon 103% | SNB-75 CNS 84.3% | SNB-19 CNS 90.9% | U251 CNS 96% | PC-3 prostate 94.5% | SK-MEL-5 melanoma 91.1% | UACC-62 melanoma 86.8% | LOX IMVI melanoma 82.9% | SK-MEL-28 melanoma 104%

CNC=O
inactive: HCT-15 colon 99.3% | HT29 colon 92.6% | SNB-75 CNS 86.8% | SNB-19 CNS 97.5% | U251 CNS 100% | PC-3 prostate 98.1% | SK-MEL-5 melanoma 59.9% | UACC-62 melanoma 96.2% | LOX IMVI melanoma 97.1% | SK-MEL-28 melanoma 96.6%

CCOC(=O)Cc1csc2nc(-c3ccccc3)nn12
inactive: HCT-15 colon 113% | HT29 colon 106% | SNB-75 CNS 105% | SNB-19 CNS 90.2% | U251 CNS 106% | PC-3 prostate 101% | SK-MEL-5 melanoma 107% | UACC-62 melanoma 98.6% | LOX IMVI melanoma 89% | SK-MEL-28 melanoma 117%

N#Cc1cnn2c(-c3ccc(Cl)cc3)nc(NC3CC3)nc12
inactive: HCT-15 colon 90.1% | HT29 colon 88.8% | SNB-75 CNS 87.7% | SNB-19 CNS 86.6% | U251 CNS 97.3% | PC-3 prostate 95% | SK-MEL-5 melanoma 95.3% | UACC-62 melanoma 85.6% | LOX IMVI melanoma 99% | SK-MEL-28 melanoma 113%

CCCCCOC(=O)c1ccc(NC(=O)CNCC(C)C)cc1
inactive: HCT-15 colon 86.8% | HT29 colon 80.6% | SNB-75 CNS 86.3% | SNB-19 CNS 90.6% | U251 CNS 93.1% | PC-3 prostate 65.8% | SK-MEL-5 melanoma 95.7% | UACC-62 melanoma 91.6% | LOX IMVI melanoma 94.4% | SK-MEL-28 melanoma 105%

C/C(Cc1ccc(Cl)cc1)=C(/c1ccc(Cl)cc1)c1ccc(OCCN(C)C)cc1
active: HCT-15 colon 2.19% | HT29 colon 8.12% | LOX IMVI melanoma -88%
inactive: SNB-75 CNS 68.7% | SNB-19 CNS 69.4% | U251 CNS 38.2% | PC-3 prostate 58.1% | SK-MEL-5 melanoma 67.5% | UACC-62 melanoma 82% | SK-MEL-28 melanoma 84.4%
